From PubChem
DUX4 txn inh – DUX4-mediated transcription inhibition; 293T-iDUX4 ZSCAN4-Gaussia luciferase reporter, 24 h; active compounds read low; activity change, negative = inhibition, % (no concentration beside the values); actives 0.8% (n = 37,000); AID 1224904;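 active = mean inhibition of at least 10% in the main channel, exceeding the control channel by a set limit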;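 also: 0% = median of neutral control wells and -100% = median of positive control wells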
The depositor's hits bear a star; ! = a repeat was not active. Many of the other results were omitted from the sample, so hits are more common in it than they were.

SMILES | DUX4 txn inh
CO[C@H](CN(C)C(=O)c1ccccc1F)[C@H](C)CN([C@H](C)CO)S(=O)(=O)c1ccc(Cl)cc1 | 2.4
COc1ccc2c3c([nH]c2c1)[C@H](CO)N(C(C)=O)CC31CCN(Cc2ccccc2Cl)CC1 | -8.1
C[C@H]1CN([C@@H](C)CO)C(=O)c2c(c3ccccc3n2C)-c2ccccc2CO[C@@H]1CN(C)Cc1ccccc1C(F)(F)F | -29.8*
C[C@H](NC(=O)N(C)C[C@@H]1OCc2ccccc2-c2ccccc2C(=O)N([C@@H](C)CO)C[C@H]1C)c1ccccc1 | 10.2
COCC#Cc1ccc([C@@H]2[C@H]3CN(S(=O)(=O)c4ccc(OC)cc4)CCCCN3[C@H]2CO)cc1 | -0.4
CN(C)c1ccc2c(c1)[C@@H]1C[C@@H](CC(=O)NCc3cccc(F)c3)O[C@@H](CO)[C@@H]1O2 | -2.4
COc1cc(CN2CC3(CCN(C(=O)NC(C)C)CC3)c3c(n(C)c4cc(OC)ccc34)[C@H]2CO)cc(OC)c1 | 1.0
C[C@H](O)C#Cc1ccc([C@@H]2[C@H]3CN(C(=O)c4ccc5c(c4)OCO5)CCCCN3[C@H]2CO)cc1 | 23.1
CCCC(=O)N1CCC2(CC1)CN(Cc1nccs1)[C@H](CO)c1[nH]c3cc(OC)ccc3c12 | -1.4
C[C@H]1CN([C@@H](C)CO)C(=O)c2c(c3ccccc3n2C)-c2ccccc2CO[C@@H]1CN(C)Cc1ccc(C(F)(F)F)cc1 | -48.5*
COc1ccc2c3c([nH]c2c1)[C@H](CO)N(C)CC31CN(C(=O)c2ccccn2)C1 | 13.0
O=C(NC1CCCC1)N1CC2(C1)[C@H](c1ccccc1)[C@H](CO)N2CC1CC1 | -3.3
COc1ccc2c3c([nH]c2c1)[C@H](CO)N(C)CC31CN(C(=O)Nc2c(C)noc2C)C1 | 11.5
C[C@H]1CC=CC[C@H](c2ccccc2)NC(=O)[C@H](Cc2ccccc2)N(C)C(=O)c2ccccc2O1 (mixture of isomers) | 1.5
Cc1cccc(-c2ccc(C3[C@@H]4CN(C(=O)Nc5ccccc5)C[C@H]3N4)cc2)c1 (stereo not given in full) | -2.2
Cc1ccccc1-c1ccc(C2[C@H]3CNC[C@@H]2N3Cc2ccccn2)cc1 (stereo not given in full) | 17.9
C[C@@H]1CCCCO[C@@H](CN(C)S(C)(=O)=O)[C@@H](C)CN([C@@H](C)CO)C(=O)c2cc(N(C)C)ccc2O1 | -6.0
O=S(=O)(Cc1ccccc1)N1CCCCN2[C@H](CO)[C@H](c3ccc(-c4ccc(F)cc4)cc3)[C@@H]2C1 | -6.9
CC(=O)N1CC[C@@H]2[C@H]1c1cc(-c3ccc(C#N)cc3)ccc1N(C)[C@@H]2CO | -3.8
c1ncc(-c2ccc(C3[C@@H]4CN(Cc5ccc6c(c5)OCO6)C[C@H]3N4)cc2)cn1 (stereo not given in full) | -3.5
O=C(c1ccc(F)cc1)N1CC[C@@H]2[C@H]1c1cc(C#Cc3ccc(F)cc3)ccc1N[C@@H]2CO | 2.9
C[C@@H](O)C#Cc1ccc([C@H]2[C@@H](CO)N3CCCCN(C(=O)c4ccc5c(c4)OCO5)C[C@H]23)cc1 | -32.2*
COc1ccc(S(=O)(=O)N2CCCCN3[C@H](C2)[C@H](c2ccc(C#CC(C)C)cc2)[C@@H]3CO)cc1 | 8.2
C[C@@H]1CN([C@@H](C)CO)C(=O)c2c(c3ccccc3n2C)-c2ccccc2CO[C@@H]1CN(C)Cc1ccc(O)cc1 | -9.0
COCC(=O)N1CC[C@@H]2[C@H](CO)Nc3ccc(-c4ccc(C(=O)N(C)C)cc4)cc3[C@@H]21 | -1.0
SMILES | DUX4 txn inh
O=C(Nc1ccccc1F)N1C[C@H]2[C@@H](c3ccccc31)[C@@H](CO)N2C(=O)c1ccccn1 | 2.8
C[C@H](CO)N1C[C@H](C)[C@@H](CN(C)C(=O)CCN(C)C)OCc2ccccc2-c2ccccc2C1=O | 14.0
C[C@@H]1CN([C@@H](C)CO)C(=O)c2c(c3ccccc3n2C)-c2ccccc2CO[C@@H]1CN(C)C(=O)c1cc(Cl)cc(Cl)c1 | -42.2*
Cc1cccc(S(=O)(=O)N2CCCCN3[C@@H](CO)[C@H](c4ccc(C#C[C@@H](C)O)cc4)[C@@H]3C2)c1 | -26.5*
N#Cc1ccc(-c2ccc(C3[C@@H]4CN(C(=O)C5CCCCC5)C[C@H]3N4)cc2)cc1 (stereo not given in full) | -52.3*!
C(=C\c1ccc(C2[C@@H]3CN(Cc4ccc5c(c4)OCO5)C[C@H]2N3)cc1)/c1ccccc1 (stereo not given in full) | -40.8*!
COc1ccc(CN2CC3(C2)CN(Cc2ccc4c(c2)OCO4)[C@H](CO)c2[nH]c4cc(OC)ccc4c23)cc1 | -57.8*
C[C@@H]1CN([C@@H](C)CO)C(=O)c2ccccc2-c2ccccc2CO[C@@H]1CN(C)Cc1cccnc1 | 0.6
O=C(c1ccncc1)N1C[C@@H]2N[C@H](C1)C2c1ccc(-c2ccncc2)cc1 (stereo not given in full) | 5.4
Fc1cccc(CN2[C@@H]3CNC[C@H]2C3c2ccc(-c3ccccc3)cc2)c1 (stereo not given in full) | 16.0
C[C@@H](NC(=O)C[C@@H]1C=C[C@H](NC(=O)CN2CCOCC2)[C@H](CO)O1)c1ccccc1 | 4.1
O=C(C[C@@H]1C[C@H]2c3cc(NC(=O)CC4CC4)ccc3O[C@H]2[C@@H](CO)O1)NCc1cc(F)ccc1F | 6.8
